Data as given in PubChem BioAssay (NCI).
About 83,000 compounds went through this panel and 20% of them were active in at least one assay; those are over-represented in the sample as a whole.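 Single-dose data. Exposure time 48 hours. Values below 10 considered active.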 Activity calls are given as the source filed them.

Legend:
Experiment in all cases: NCI-60 one-dose screen, 48 h (100 = growth as untreated, 0 = no growth, -100 = all killed)
Conditions in all cases: 10 µM unless noted
NCI-H23 lung = tested on: NCI-H23 lung
NCI-H226 lung = tested on: NCI-H226 lung
NCI-H322M lung = tested on: NCI-H322M lung
HOP-62 NSCLC = tested on: HOP-62 NSCLC
NCI-H460 lung = tested on: NCI-H460 lung
HOP-92 NSCLC = tested on: HOP-92 NSCLC
NCI-H522 lung = tested on: NCI-H522 lung
A549/ATCC NSCLC = tested on: A549/ATCC NSCLC
786-0 renal = tested on: 786-0 renal
COLO 205 colon = tested on: COLO 205 colon

Measured: growth

O=C(/C=C/C12c3ccccc3C(c3ccccc31)C1C(=O)NC(=O)C12)c1ccccn1 (stereo not given)
active: NCI-H23 lung -8.66% | NCI-H322M lung -4.26% | HOP-62 NSCLC -22.7% | NCI-H460 lung -18.5% | HOP-92 NSCLC -12.4% | NCI-H522 lung 7.45% | A549/ATCC NSCLC 6.07% | 786-0 renal 1.59% | COLO 205 colon -50.5%
inactive: NCI-H226 lung 48.5%

C#CCn1cnc2c(Nc3cccc(NC(=O)CCl)c3)ncnc21
inactive: NCI-H23 lung 38.1% | NCI-H226 lung 51.4% | NCI-H322M lung 81.1% | HOP-62 NSCLC 43.5% | NCI-H460 lung 21.8% | HOP-92 NSCLC 35.3% | A549/ATCC NSCLC 44.8% | 786-0 renal 49.2% | COLO 205 colon 18.6%
active: NCI-H522 lung -19.1%

CN1C(=O)/C(=C/c2ccc(C(=O)Nc3ncc(Cc4ccc(F)cc4)s3)cc2)SC1=S
inactive: NCI-H23 lung 62.1% | NCI-H226 lung 65.3% | NCI-H322M lung 52% | HOP-62 NSCLC 44.9% | NCI-H460 lung 20.2% | HOP-92 NSCLC 44.2% | NCI-H522 lung 39% | A549/ATCC NSCLC 46.8% | 786-0 renal 51.9% | COLO 205 colon 72.3%

COc1cc2c(c(OC)c1OC)C(=O)N[C@@H]1[C@@H](O)[C@@H](O)[C@H](O)C[C@@H]21
inactive: NCI-H23 lung 106% | NCI-H226 lung 102% | NCI-H322M lung 104% | HOP-62 NSCLC 102% | NCI-H460 lung 110% | HOP-92 NSCLC 91.4% | NCI-H522 lung 97.7% | A549/ATCC NSCLC 98.4% | 786-0 renal 94.9% | COLO 205 colon 108%

CN1CCN(C(=O)c2cc(-c3ccc4ncnc(N5CCc6cc(F)c(Cl)cc65)c4c3)cnc2N)CC1
inactive: NCI-H226 lung 14.5% | HOP-62 NSCLC 12%
active: NCI-H23 lung 8.25% | NCI-H322M lung -8.41% | NCI-H460 lung 8.83% | HOP-92 NSCLC -27.2% | NCI-H522 lung 2.49% | A549/ATCC NSCLC 3.84% | 786-0 renal 2.28% | COLO 205 colon 3.92%

N#C/C(=C\c1ccc(Br)cc1)c1cc2ccccc2[nH]1
inactive: NCI-H23 lung 92.1% | NCI-H226 lung 92.7% | NCI-H322M lung 91.6% | HOP-62 NSCLC 86.3% | NCI-H460 lung 96.1% | HOP-92 NSCLC 70.4% | NCI-H522 lung 85% | A549/ATCC NSCLC 101% | 786-0 renal 93.3% | COLO 205 colon 105%

C=C1C(=O)O[C@H]2[C@H]1CC/C(COC(=O)/C=C\C(=O)NCc1ccc(Cn3c(=O)sn(-c4ccccc4)c3=O)cc1)=C\CC[C@@]1(C)O[C@@H]21
active: NCI-H522 lung -5.66% | COLO 205 colon 9.17%
inactive: NCI-H23 lung 92.1% | NCI-H226 lung 105% | NCI-H322M lung 107% | HOP-62 NSCLC 105% | NCI-H460 lung 96.7% | HOP-92 NSCLC 84.4% | A549/ATCC NSCLC 98% | 786-0 renal 70.5%

O=C(Nc1cccc(NC(=O)C2CCCCC2)c1)c1ccccn1
inactive: NCI-H23 lung 88.3% | NCI-H226 lung 106% | NCI-H322M lung 89.2% | HOP-62 NSCLC 100% | NCI-H460 lung 114% | HOP-92 NSCLC 112% | NCI-H522 lung 89.9% | A549/ATCC NSCLC 102% | 786-0 renal 95% | COLO 205 colon 117%

COc1ccc(Cc2nnc(Nc3nc4ccccc4s3)s2)cc1
inactive: NCI-H23 lung 93% | NCI-H226 lung 98.3% | NCI-H322M lung 89.1% | HOP-62 NSCLC 108% | NCI-H460 lung 102% | HOP-92 NSCLC 85% | NCI-H522 lung 100% | A549/ATCC NSCLC 99.4% | 786-0 renal 98.1% | COLO 205 colon 111%

COc1ccc2nc3ccccc3c(NCc3ccc(F)cc3)c2c1
active: NCI-H460 lung 5.47% | HOP-92 NSCLC -11.3% | 786-0 renal 6.83% | COLO 205 colon -54.4%
inactive: NCI-H23 lung 14% | NCI-H226 lung 30% | NCI-H322M lung 22.6% | HOP-62 NSCLC 28.2% | NCI-H522 lung 18.2% | A549/ATCC NSCLC 19.7%

COc1cc(C2C3=C(COC3=O)N(CCO)c3cc4c(cc32)OCCO4)cc(OC)c1OC (stereo not given)
active: NCI-H460 lung 1.13% | NCI-H522 lung -10% | 786-0 renal 1.83% | COLO 205 colon -85.9%
inactive: NCI-H23 lung 14.5% | NCI-H226 lung 13.5% | NCI-H322M lung 36.9% | HOP-62 NSCLC 15.4% | HOP-92 NSCLC 26.8% | A549/ATCC NSCLC 11.9%

O=C1NC(=Nc2ccc(O)cc2)S/C1=C\c1cccs1
inactive: NCI-H23 lung 47.4% | NCI-H226 lung 57.4% | NCI-H322M lung 35.3% | HOP-62 NSCLC 46.7% | NCI-H522 lung 15.5% | A549/ATCC NSCLC 35.4% | 786-0 renal 20.2% | COLO 205 colon 105%
active: NCI-H460 lung 3.62% | HOP-92 NSCLC -7.99%

O=C(NCc1ccccc1O)c1cccc2ccccc12
active: HOP-92 NSCLC -8.54%
inactive: NCI-H23 lung 47.8% | NCI-H226 lung 76.7% | NCI-H322M lung 95.9% | HOP-62 NSCLC 86.5% | NCI-H460 lung 70.3% | NCI-H522 lung 65.8% | A549/ATCC NSCLC 87.4% | 786-0 renal 72.7% | COLO 205 colon 106%

CCCCCCCCn1ccc2cc(NC(=O)Cn3cc(CN4CCC(C)CC4)nn3)ccc21
inactive: NCI-H23 lung 79.4% | NCI-H226 lung 69.9% | NCI-H322M lung 28.6% | HOP-62 NSCLC 72.4% | HOP-92 NSCLC 21.8% | NCI-H522 lung 18.7% | A549/ATCC NSCLC 21.1%
active: NCI-H460 lung -70.2% | 786-0 renal 0.91% | COLO 205 colon -74.4%
